{"source": "the OligoGym collection"}
{"target": "GPKOW", "test": "pooled miR-30 sensor sort-seq; sequence = guide strand", "conditions": "shRNA"}
{"sequence": "TAGGACATCTTCAATTATCATC", "sensor-assay potency score (higher = more potent)": -1.06}
{"sequence": "TCAATTATCATCTTGGTGTTGT", "sensor-assay potency score (higher = more potent)": 0.378}
{"sequence": "TACATGTTGTCCACAAACCGCA", "sensor-assay potency score (higher = more potent)": -0.382}
{"sequence": "TTCTCTTGCTCCTCATCTGGTC", "sensor-assay potency score (higher = more potent)": -0.383}
{"sequence": "TCACTAACAGTCACCACCCGGC", "sensor-assay potency score (higher = more potent)": -0.433}
{"sequence": "TTCTCTTGGCAGTTGCACCAAA", "sensor-assay potency score (higher = more potent)": -0.529}
{"sequence": "TTCAATTATCATCTTGGTGTTG", "sensor-assay potency score (higher = more potent)": -0.529}
{"sequence": "TACAGAACTGGTACCAGCCTGG", "sensor-assay potency score (higher = more potent)": -0.224}
{"sequence": "TTCTTGTCAAACTCCTGCTGGG", "sensor-assay potency score (higher = more potent)": -0.621}
{"sequence": "TCTTCAATTATCATCTTGGTGT", "sensor-assay potency score (higher = more potent)": -0.0614}
{"sequence": "TAAATTTTGGTAAATATTGGGT", "sensor-assay potency score (higher = more potent)": -0.472}
{"sequence": "TTCACTACTTGATTGAAGGTGC", "sensor-assay potency score (higher = more potent)": 0.973}
{"target": "GPR109B", "test": "pooled miR-30 sensor sort-seq; sequence = guide strand", "conditions": "shRNA"}
{"sequence": "ATAGTAGTCCATCACGAACGGC", "sensor-assay potency score (higher = more potent)": -1.03}
{"sequence": "TGCAGTGCCATTCTGGATCAGC", "sensor-assay potency score (higher = more potent)": -0.994}
{"sequence": "TAGTAGTCCATCACGAACGGCA", "sensor-assay potency score (higher = more potent)": -0.532}
{"sequence": "TCACCTGTTATCTTCCTCTGGA", "sensor-assay potency score (higher = more potent)": -0.218}
{"sequence": "TAGGCCAACAGTGATGCCCCAC", "sensor-assay potency score (higher = more potent)": -0.395}
{"sequence": "AACATGAAGAGCACCAGCCGGC", "sensor-assay potency score (higher = more potent)": -0.505}
{"sequence": "AAACATGAAGAGCACCAGCCGG", "sensor-assay potency score (higher = more potent)": -1.47}
{"sequence": "TAGAAAGTCAGCTACTGCCAGG", "sensor-assay potency score (higher = more potent)": -1.14}
{"sequence": "TTGGCAATGAAGTCATCTCGGA", "sensor-assay potency score (higher = more potent)": -0.164}
{"sequence": "ATTCTGGATCAGCAACTTCTTC", "sensor-assay potency score (higher = more potent)": -1.51}
{"sequence": "TGGCAATGAAGTCATCTCGGAA", "sensor-assay potency score (higher = more potent)": -1.54}
{"sequence": "TTGGAATGGTTATTTGAGGTTG", "sensor-assay potency score (higher = more potent)": -0.497}
{"target": "GPR123", "test": "pooled miR-30 sensor sort-seq; sequence = guide strand", "conditions": "shRNA"}
{"sequence": "TAATTCCTGATGTTCGTGGCAG", "sensor-assay potency score (higher = more potent)": -0.373}
{"sequence": "TGCATCTTGGCGCAGCACGGGG", "sensor-assay potency score (higher = more potent)": -1.59}
{"sequence": "TGTAGAATAGTGCAGCACGATG", "sensor-assay potency score (higher = more potent)": -1.66}
{"sequence": "TTCTAGCAATTTACCCTTGGGC", "sensor-assay potency score (higher = more potent)": -1.05}
{"sequence": "AACAGGAACAGCGTGAAGGCGG", "sensor-assay potency score (higher = more potent)": -0.39}
{"sequence": "TTCTGCAGCACGGAGGCGCCGG", "sensor-assay potency score (higher = more potent)": -0.928}
{"sequence": "TTCTTGGTCACCTGCTTGTAGA", "sensor-assay potency score (higher = more potent)": -1.61}
{"sequence": "TAGCAATTTACCCTTGGGCAGC", "sensor-assay potency score (higher = more potent)": -1.23}
{"sequence": "TTTTCCAGGGTCCCGTTCGGAT", "sensor-assay potency score (higher = more potent)": -1.35}
{"sequence": "TCGCAGTGCATCTTGGCGCAGC", "sensor-assay potency score (higher = more potent)": -1.13}
{"sequence": "TCGTTCTGCAGCACGGAGGCGC", "sensor-assay potency score (higher = more potent)": -0.763}
{"sequence": "TGTGTGCGCAGCTCGTACCTGC", "sensor-assay potency score (higher = more potent)": -0.983}
{"target": "GPR137", "test": "pooled miR-30 sensor sort-seq; sequence = guide strand", "conditions": "shRNA"}
{"sequence": "AGTGCTGTCAGGTTGTAGCAGG", "sensor-assay potency score (higher = more potent)": -1.93}
{"sequence": "TAATCGAAGGTGTCCAGCCGGC", "sensor-assay potency score (higher = more potent)": -0.771}
{"sequence": "TCACTATGACAGGAGCAGCAAG", "sensor-assay potency score (higher = more potent)": -1.58}
